Hit rate of the full screen: of about 390,000 compounds, about 17,000 (4.4%) were called active. Not shown: some 8% with an inconclusive outcome. The entries come from a sample that favours actives as a whole. A number with no mark means an inactive call. Calls follow the shape of the dose curve; as a rule, active = well fitted inhibition curve with a large enough effect; inconclusive = small, poorly fitted or top-dose-only effect; inactive = no such curve, though single readings can be large or run the other way.
% is scaled to controls: 0 for no effect and ±100 for the full control effect; potency is read from the fitted curve at half-maximal effect.

Lysine-specific demethylase 4A (Homo sapiens), sequence (O75164 whole entry, looked up, the tested form may be a part): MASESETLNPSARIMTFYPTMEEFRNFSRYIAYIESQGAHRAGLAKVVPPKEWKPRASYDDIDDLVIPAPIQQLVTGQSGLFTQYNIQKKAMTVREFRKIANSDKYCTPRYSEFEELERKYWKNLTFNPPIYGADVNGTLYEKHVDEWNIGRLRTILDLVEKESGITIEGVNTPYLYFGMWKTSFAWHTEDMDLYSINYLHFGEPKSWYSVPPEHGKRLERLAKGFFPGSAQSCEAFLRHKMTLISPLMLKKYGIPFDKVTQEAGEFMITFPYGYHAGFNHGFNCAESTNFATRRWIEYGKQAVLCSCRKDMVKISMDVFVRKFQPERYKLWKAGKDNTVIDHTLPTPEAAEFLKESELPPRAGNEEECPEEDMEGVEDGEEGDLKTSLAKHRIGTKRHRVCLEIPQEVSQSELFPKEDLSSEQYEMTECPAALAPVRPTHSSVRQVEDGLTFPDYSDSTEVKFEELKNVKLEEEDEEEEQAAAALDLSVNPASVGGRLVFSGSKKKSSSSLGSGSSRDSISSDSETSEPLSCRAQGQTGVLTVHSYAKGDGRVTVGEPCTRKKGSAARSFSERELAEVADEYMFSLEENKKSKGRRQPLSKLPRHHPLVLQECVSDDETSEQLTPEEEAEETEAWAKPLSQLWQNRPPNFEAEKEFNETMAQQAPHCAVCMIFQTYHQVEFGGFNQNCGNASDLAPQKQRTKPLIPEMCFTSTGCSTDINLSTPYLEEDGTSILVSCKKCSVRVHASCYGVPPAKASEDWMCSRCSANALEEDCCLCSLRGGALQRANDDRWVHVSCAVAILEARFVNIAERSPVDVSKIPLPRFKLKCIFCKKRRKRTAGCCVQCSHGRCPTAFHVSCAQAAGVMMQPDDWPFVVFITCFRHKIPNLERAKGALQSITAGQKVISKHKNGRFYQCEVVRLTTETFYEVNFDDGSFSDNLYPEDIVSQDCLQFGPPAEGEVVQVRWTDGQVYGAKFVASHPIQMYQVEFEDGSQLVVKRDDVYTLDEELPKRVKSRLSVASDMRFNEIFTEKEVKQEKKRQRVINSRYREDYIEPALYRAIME

This assay addresses Lysine-specific demethylase 4A (Homo sapiens) (UniProt O75164). Description: qHTS Assay for Inhibitors of JMJD2A-Tudor Domain. Also: nearly all actives have a fitted effect of over 50% in size. The conditions noted are these: AlphaScreen JMJD2A-Tudor / H3K4me3 peptide binding; series mostly up to 114 µM; activity change, negative = inhibition: at the top concentration. An excerpt:
JMJD2A is a jumonji-domain-containing lysine demethylase that uses Fe(II) together with 2-OG to effect oxidative demethylation of histones. Methylation is one of many […] modification that affect epigenetic transcription. […] It is proposed that the functions of JmjD2A binding to the histones, is to maintain marks after they are installed and to spread the modifications by […], establishing a self-propagating cycle for rapid methylation over a large area of chromatin. […] Thus, small molecule targeting of the JMJD2A-tudor domain interaction with its target methylhistone mark is expected to enable sophisticated experiments probing the fine regulatory pathways leading to selective demethylation of a given methyllysine locus based on the methylation state of adjacent histone marks. A quantitative high throughput AlphaScreen has been developed to identify small molecule inhibitors based on a protocol published by NCGC and SGC [4].
Although AlphaScreen has significant advantages with its utility in a variety of epigenetic target assays, the primary screening data provided in this deposition should be used with caution due to the prevalence of screening artifacts. The top compound concentration tested was high (>100uM) in this assay, which increases number of actives and potential artifacts. An AlphaScreen counterscreen is highly recommended to be run against any putative actives to eliminate non-specific artifacts. Alternatively, one can use other AlphaScreen assays in PubChem to filter out promiscuous hits.
[1] Lee, J. et al. Distinct binding modes specify the recognition of methylated histone H3K4 and H4K20 by JMJD2A-tudor. Nat Struct Mol Biol. 15(1); 109-11. 2008. PMID: 18084306
[2] Yasgar, et al. Compound Management for Quantitative High-Throughput Screening. JALA. 2008 Apr;13(2):79-89. PMID: 18496600
[3] Inglese, et al. Quantitative high-throughput screening: a titration-based approach that efficiently identifies biological activities in large chemical libraries. Proc Natl Acad Sci. 1;103(31):11473-8. 2006. PMID: 16864780
[4] Quinn et al. A homogeneous method for investigation of methyl-dependent protein-protein interactions in epigenetics. Nucleic Acids Res., 38(2):e11. 2010. PMID: […]
[5] Baell,Holloway. New substructure filters for removal of pan assay interference compounds (PAINS) from screening libraries and for their exclusion in bioassays. J Med Chem. 53(7):2719-40. 2010. PMID: 20131845
NIH Molecular Libraries Probe Production Network [MLPCN]
NIH Chemical Genomics Center [NCGC]
Structural Genomics Consortium (SGC)
To each well of a 1,536w plate, 2ul of JMJD2A-Tudor (final 100nM) and 1ul biotinylated histone peptide methylated at Lys4 [b-H3(1-18)K4me3] (final 50nM) were added in 1x PBS buffer, pH 7.4, containing 0.01% Tween-20, using a nanoliter dispenser. Formation of a protein-peptide complex proceeded at room temperature for 30 min. A Kalypsys pin-tool transferred 23nl of library compound solution in DMSO to each well. Following a 30 min incubation of the protein-peptide complex with compounds at room temperature, a mixture of 40 µg/mL each streptavidin-coated donor and nickel chelate acceptor AlphaScreen beads (final 10 µg/mL) was added in a 1ul dispense for a final volume of 4ul, followed by a brief centrifugation (1000 rpm, 1 min). Plates were incubated protected from the light for 20 min at room temperature. Microplates were then read on an EnVision multilabel plate reader using the 1,536 plate HTS AlphaScreen aperture (excitation time 80 ms, measurement time 240 ms).
As to `C[C@@H](NC(=O)c1nc[nH]c1C(=O)N1CCN(C(=O)OC(C)(C)C)CC1)c1ccccc1`, the Potency is 79.4 µM (active). `Cc1cc(OCC(=O)Nc2ncn[nH]2)c(C)c(C)c1Br`: the “activity change, negative = inhibition” value is -7.56%.

In the case of `CCC(=O)c1ccc(OCC(O)Cn2nc(C)c(C(C)=O)c2C)cc1` (stereo not given), the “activity change, negative = inhibition” value was -28.5%. With `COc1ccc(C(=O)COC(=O)c2ccc3ccccc3n2)cc1`, the “activity change, negative = inhibition” value was 0.744%. On the same count and under the same terms, for `COc1ccc2c(c1)c(N1CCCC1=O)c(C(=O)Nc1ccccc1C(F)(F)F)n2C` the value was -2.07%. As to `COc1ccc(S(=O)(=O)NCC(=O)NC2CC2)cc1OC`, the “activity change, negative = inhibition” value is -9.62%. Still for that read-out and setting: for `CC(C)(C)CN1C(=O)C(=O)NC[C@H]1Cc1cccc2ccccc12` the value was -5.07%. For `COc1ccc(Cc2nc3ccc(C(=O)NCc4ccc(OC)cc4OC)cc3o2)cc1`, the “activity change, negative = inhibition” value is -23.6%. As for `O=C(O)C(c1ccccc1)N1C(=O)/C(=C\c2ccc(-c3cccc(Cl)c3)o2)SC1=S` (stereo not given), the Potency was 20 µM (active). Consider `Cc1ccc(CNC(=O)CCNS(=O)(=O)c2ccc3c(c2)oc(=O)n3C)cc1`, for which the “activity change, negative = inhibition” value is -5.3%. As to `COc1ccc(CNC(=O)CSCc2nc(-c3ccccc3F)oc2C)cc1`, the “activity change, negative = inhibition” value is -6.4%. For the compound `O=C(COc1ccccc1[N+](=O)[O-])N/N=C/c1ccc[nH]1`, the “activity change, negative = inhibition” value is -25.3%. Still for that read-out and setting: for `O=C(COc1ccccc1F)Nc1ccc(C(=O)OCc2cc(=O)n3nc(C4CC4)sc3n2)cc1` the value was -22.8%. For `Cc1ccc(SCC(=O)Nc2ccc3oc(-c4ccccc4C)nc3c2)cc1`, the “activity change, negative = inhibition” value was 13.9%. With `COC(=O)C1=C(C)N(C(C)c2ccccc2)C(=O)/C1=C\c1ccco1` (stereo not given), the Potency was 25.1 µM (active). On to `O=S(=O)(O)c1cc2onnc2c2ccccc12`, for which the Potency is 50.1 µM (active). For the compound `CC(=O)N=c1ncn(CC(COC(C)=O)OC(C)=O)c2nc[nH]c12` (stereo not given), the “activity change, negative = inhibition” value is -9.65%. Regarding `Cc1ccc(Nc2cc(C)nc3c(C)ccc([N+](=O)[O-])c23)cc1`, the Potency is 35.5 µM (active). Consider `COc1ccc(CC(=O)N2CC(=O)Nc3ccc(Br)cc3C2c2ccc(F)cc2)cc1OC` (stereo not given), for which the “activity change, negative = inhibition” value was -11.9%. Same read-out and setting: for `COc1cc(Cl)c(C)cc1NC(=O)CCc1nc2cccnc2n1Cc1cccs1` the value was -17.5%; for `COc1ccc(Cn2ccnc2SCC(=O)NCc2ccco2)cc1`, -26.8%; for `CN(C(=O)c1ccccn1)c1nnc(-c2ccccn2)s1`, -13.5%. Still for that read-out and setting: the value for `CCc1ccc(C2CC(=O)c3c([nH]c(C(=O)OCc4ccc(C)cc4)c3C)C2)cc1` (stereo not given) was -5.14%. On the same count and under the same terms, the value for `Cc1ccc(CNC(=O)c2c(O)nc3c(C)cccn3c2=O)cc1` was -3.64%. With `CCc1ccc(NC(=O)CN2CCSc3ccc(S(=O)(=O)N4CCCC4)cc32)cc1`, the “activity change, negative = inhibition” value was -30%. For `O=S(=O)(N/N=C\c1cccn1-c1ccccc1)c1ccc2ccccc2c1`, the Potency was 50.1 µM (active).

Consider `COc1ccc(N=C2C=CC(=O)O2)cc1`, for which the Potency is 79.4 µM (active). With `O=C(Nc1nc2c(s1)CCCC2)c1ccccc1F`, the “activity change, negative = inhibition” value is -14.9%. In the case of `CCN(CC)CCNC(=O)Cn1ncc2c3ccccc3n(Cc3ccccc3C)c2c1=O`, the “activity change, negative = inhibition” value is -29.5%. Take `O=C(O)CSC(NC(=O)c1cccnc1)(C(F)(F)F)C(F)(F)F`: the Potency was 89.1 µM (active). As to `CCNC(=O)c1cc2n(n1)CCCN(Cc1ccc(C)cc1)C2=O`, the “activity change, negative = inhibition” value is 6.29%. Turning to `Cc1nn(Cc2ccc(F)cc2)c(C)c1NC(=O)c1cc(CC(C)C)on1`, the “activity change, negative = inhibition” value was -9.56%. With `CC(C)CC(=O)N1CCN(Cc2ccccc2Br)CC1`, the Potency was 17.8 µM (active). In the case of `O=C(NCCCN1CCOCC1)c1cc(-c2ccc(Cl)cc2)on1`, the “activity change, negative = inhibition” value is -12.8%. As to `O=C(NCC1CCN(Cc2ccccc2Cl)CC1)Nc1cccc(Cl)c1`, the “activity change, negative = inhibition” value was -14.1%. On the same count and under the same terms, for `COCCCNC(=S)NC(=O)c1ccc([N+](=O)[O-])cc1` the value was -20%; for `COc1ccc(-c2nc3ccccc3s2)cc1NC(=O)COc1ccccc1C`, -1.12%. With `COc1ccc(OC)c(CCNC(=O)c2nn(C)c3c2CS(=O)(=O)c2ccccc2-3)c1`, the “activity change, negative = inhibition” value was -15.8%. On the same count and under the same terms, the value for `Cc1cccc(C(=O)N2CCc3c([nH]c4ccccc34)C2CC(C)C)n1` (stereo not given) was -29.9%. `C=CCOc1cccc(C2NC(=O)c3ccccc3O2)c1` (stereo not given): the “activity change, negative = inhibition” value was -17.8%. The same measure, in the same setting: for `O=C(Cn1nc(C(F)(F)F)c2c1CCCC2)Nc1ccc(Cl)cc1` the value was 9.28%; for `CCOC(=O)N1CCN(CC(=O)Nc2ccc(F)cc2)CC1`, -2.13%.

On to `COc1ccc(CC(=O)Nc2ccccc2NC(=O)c2ccco2)cc1OC`, for which the “activity change, negative = inhibition” value was 6.04%. `COc1ccc(NC(=O)c2cnc(Nc3ccc(C)c(Cl)c3)c3ccccc23)cc1OC`: the “activity change, negative = inhibition” value was 3.07%. Regarding `Cc1c(Cl)cccc1NC(=O)c1noc2c1CCCC2`, the “activity change, negative = inhibition” value was 10.6%.

Take `COc1cc(Br)cc2cc(S(=O)(=O)c3ccccc3)c(=O)oc12`: the “activity change, negative = inhibition” value was -8.42%. Turning to `CC1CCCN(CC(=O)Nc2cc(Cl)ccc2Oc2ccccc2)C1` (stereo not given), the “activity change, negative = inhibition” value is 50.3%.

Take `Cc1cc(-c2ccc(C)c(S(=O)(=O)N3c4ccccc4CC3C)c2)on1` (stereo not given): the “activity change, negative = inhibition” value was 11.7%. The same measure, in the same setting: for `Cc1cc(NC(=O)CSc2nnc(-c3ccco3)n2N)no1` the value was -18.8%; for `COc1ccc(NC(=O)Cn2c(=O)n(CCC(C)C)c(=O)c3cccnc32)cc1Cl`, -14.9%.

Values taken from PubChem BioAssay AID504339 (National Center for Advancing Translational Sciences (NCATS), 2011).
